In PubChem BioAssay AID1347055 (National Center for Advancing Translational Sciences (NCATS), 2019):
“And” between values parts separate entries of the source, which are not always exact repeats. Identical values can stand only once. Screen size: about 54,000 compounds; about 120 (0.22%) were called active. Another 8% or so got no clear call; they are omitted. The sample holds actives, similar compounds and a random draw of the others, so the mix is not that of the screen. Calls come from the whole dose curve; as a rule, active = well fitted inhibition curve with a large enough effect; inconclusive = small, poorly fitted or top-dose-only effect, or effect the other way; inactive = flat fitted curve, though single readings scatter. More than one record can exist for a structure, and the calls need not agree.

molecular target: Fumarate hydratase, mitochondrial (Homo sapiens) (UniProt P07954); test: Identification of activators of human fumarate hydratase by quantitative high-throughput screening; conditions: FH coupled MDH/diaphorase resazurin fluorescence, 15 min; series mostly up to 79.9 µM; activity change, negative = inhibition: at the top concentration; note: the screen sought activators but most active calls are inhibition curves; nearly all actives have a fitted effect of over 45% in size
From the text: Fumarate hydratase (FH) is a metabolic enzyme that is part of the Krebs-cycle, and reversibly catalyzes the hydration of fumarate to malate. Mutations of the FH gene have been associated with fumarate hydratase deficiency (FHD), hereditary leiomyomatosis, renal cell cancer (HLRCC), and other diseases. Currently there are no high-quality small molecule probes for studying human fumarate hydratase. To address this, we developed a quantitative high throughput screening (qHTS) FH assay and screened a total of 57,037 compounds in dose-response. While no inhibitors of FH were confirmed, a series of phenyl-pyrrolo-pyrimidine-diones (12 compounds) were identified as activators of human fumarate hydratase. […] The binding of two compounds from the series to human fumarate hydratase was confirmed by microscale thermophoresis. The low hit rate in this screening campaign confirmed that FH is a "tough target" to modulate, and the small molecule activators of human fumarate hydratase reported here may serve as a starting point for further optimization and development into cellular probes of human FH and potential drug candidates.
For primary high-throughput screen, 3 ul of FH solution (containing 13.33nM human fumarate hydratase, 13.33IU/ml malic dehydrogenase, 0.2mM NAD, 0.067mg/ml diaphorase and 0.067mM resazurin in the assay buffer (50 mM Tris pH 8.0, 5 mM MgCl2, 0.01% Brij 3) was dispensed into each well in a black solid bottom 1536-well assay plate (Greiner Bio-One) using a BioRAPTR FRD dispenser (Beckman Coulter, Brea, CA). A 1536-well pintool dispenser outfitted with 20 nl pins (Wako Automation, San Diego, CA) was used to transfer 20 nL of DMSO-solubilized compound (Cherrypick plates) to each 1536-well assay plate. Each compound was screened at five concentrations: 15 nM, 151 nM, 1.5 uM, 15.4 uM, 76.9 uM. Following compound transfer, plates were incubated in room temperature for 10 minutes. 1 uL of substrate solution containing fumaric acid (160 uM) was dispensed via BioRAPTR FRD to initiate the reaction. Plates were immediately transferred to a ViewLux microplate imager (PerkinElmer, Waltham, MA), and any resulting resorufin fluorescence was measured (exitation/emission, 525/598 nm) at 0 and 15 minutes. The exposure time is 1 second. Fluorescence from each well was normalized using enzyme-free and DMSO-treated control wells on each plate, and changes in fluorescence (delta RFU) were calculated using the difference in fluorescent signal for each well at 15 minutes versus 0 minutes.
% is set by controls: 0 for no effect and ±100 for the full control effect; potency is the fitted concentration of half-maximal effect.

Chain of Fumarate hydratase, mitochondrial (Homo sapiens) (P07954 whole entry, looked up): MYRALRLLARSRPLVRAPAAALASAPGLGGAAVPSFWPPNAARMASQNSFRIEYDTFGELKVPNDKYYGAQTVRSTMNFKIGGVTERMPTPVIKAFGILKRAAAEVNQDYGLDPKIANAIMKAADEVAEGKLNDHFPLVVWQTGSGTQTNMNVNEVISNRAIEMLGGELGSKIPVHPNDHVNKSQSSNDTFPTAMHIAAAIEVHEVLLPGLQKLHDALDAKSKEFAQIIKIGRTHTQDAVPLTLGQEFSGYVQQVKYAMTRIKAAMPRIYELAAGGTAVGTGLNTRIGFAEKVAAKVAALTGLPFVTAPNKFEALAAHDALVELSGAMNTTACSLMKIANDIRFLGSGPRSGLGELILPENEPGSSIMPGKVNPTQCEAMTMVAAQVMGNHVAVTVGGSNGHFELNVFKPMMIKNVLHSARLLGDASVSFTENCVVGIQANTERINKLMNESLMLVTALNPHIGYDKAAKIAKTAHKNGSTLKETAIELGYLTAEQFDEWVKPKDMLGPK

SMILES | activity change, negative = inhibition | Potency
CNCC(O)c1ccc(O)c(O)c1 (stereo not given) | – | inactive and 6.92 µM (active)
N#CSc1cc(SC#N)c(N)nc1N | 0.38% [at 20.6 µM] (inactive) | –
C1CCC[C@H]2CCCN3CC[C@@H](CCCCCC[C@@H]4CCCN5CC[C@@H](CC1)O[C@@H]45)O[C@@H]23 | -2.71% [at 0.217 µM] (inactive) | –
Cc1nn(C(=O)c2c(F)cccc2F)c(C)c1S(=O)(=O)N1CCOCC1 | 3.28% (inactive) | –
COC(=O)c1cc(Cl)c(NC(C)=O)cc1OC | -1% [at 53.3 µM] (inactive) | –
C/C=C/C1=CC2=CC(=O)C(C)(O)C(OC(=O)c3c(C)cc(O)cc3O)C2CO1 (stereo not given) | -4.08% [at 53.3 µM] (inactive) | –
CCC(COC)n1nnc2c(Nc3ccc(OC)cc3C)nc(C)cc21 (stereo not given) | -0.898% (inactive) | –
C=C1CCC[C@]2(C)CC/C(=C(/CO)C(=O)OC)C[C@@H]12 | -6.7% (inactive) | –
COC(=O)C12C(=O)C(C)=C(O)C1(C)C(C)=CC1C3(CO)CCC(O)C(C)(C)C3CCC12C (stereo not given) | 2.3% [at 53.3 µM] (inactive) | –
CCOC(=O)c1cc(OC(=O)c2ccccc2Cl)n(-c2ccccc2)n1 | -5.8% (inactive) | –
C#C[C@]1(O)CC[C@H]2[C@@H]3CCC4=C/C(=N/O)CC[C@@H]4[C@H]3CC[C@@]21CC | 5.71% (inactive) | –
O=C(COc1ccc(Cl)cc1)N(Cc1ccco1)Cc1ccco1 | -13.3% (inactive) | –
O=C(OC1CN2CCC1CC2)N1CCc2ccccc2C1c1ccccc1 (stereo not given) | 2.64% (inactive) | –
COc1ccccc1NC(=O)CSc1oc(-c2ccco2)nc1S(=O)(=O)c1ccc(Br)cc1 | -21.2% (inactive) | –
Cc1cc2nn(-c3ccc(Cl)cc3)nc2cc1NC(=O)C(C)C | -5.15% (inactive) | –
Cc1c(C2=CCN(C(=O)N(C)C(C)C)CC2)nnn1-c1cccnc1F | -2.43% (inactive) | –
CCOc1ccccc1NC(=O)Cn1c2ncccc2c(=O)n1-c1ccc(C)c(C)c1 | -3.35% (inactive) | –
Cc1cc2c(cc1S(=O)(=O)CCC(=O)NCc1ccccc1)OCC(=O)N2 | -2.14% (inactive) | –
CC(C)C(=O)Nc1nc2c(s1)CC(C(C)(C)C)CC2 (stereo not given) | -26% (inactive) | –
C=C1C2(CCC(=O)OC2(C)C)CC(OC(=O)/C(C)=C/C)C2(C)C13OC14C(=O)OC(C)(C(=O)C12C(=O)OC4C)C3OC(C)=O (stereo not given) | 6.23% [at 20.6 µM] (inactive) | –
COC(=O)C1=CO[C@@H](O[C@@H]2O[C@H](CO)[C@@H](O)[C@H](O)[C@H]2O)[C@H]2[C@@H]1C=C[C@]21C=C([C@H](C)OC(=O)/C=C/c2ccc(O[C@@H]3O[C@H](CO)[C@@H](O)[C@H](O)[C@H]3O)cc2)C(=O)O1 | 0.414% [at 20.6 µM] (inactive) | –
CC1(C)CC[C@]2(C(=O)O)CC[C@]3(C)C(=CCC4[C@@]5(C)C[C@H](O)[C@H](O[C@@H]6OC[C@H](O)[C@H](O)[C@H]6O)[C@@](C)(CO)C5CC[C@]43C)[C@@H]2C1 (stereo not given in full) | 2.9% [at 20.6 µM] (inactive) | –
C[C@H]1COCCN1c1cc(C2(S(=O)(=O)C3CC3)CC2)nc(-c2ccc(NC(=S)NCCO)cc2)n1 | -2.67% (inactive) | –
Clc1ccc2ncc(-c3cccc(NC4CCNCC4)n3)n2c1 | 5.21% (inactive) | –
COc1ccc(CCN2C(=O)N(c3cccc(OC)c3)C(=O)C2CC(=O)Nc2ccccc2)cc1 (stereo not given) | -34.4% (inactive) | –

SMILES | activity change, negative = inhibition | Potency
CCCCC1CCN(CCCN2C(=O)CCc3ccccc32)CC1 | -0.254% (inactive) | –
Cc1cn(CCN2CCN(c3ccccc3-c3cc(C#N)cc(C(=O)NCCCN4CCCC4)c3)CC2)c2ccccc12 | -5.7% (inactive) | –
CCOc1ccc(/C=C(\C#N)c2nc3ccccc3c(=O)[nH]2)cc1OC | -13.3% (inactive) | –
COC(=O)N1CCC(n2ncc3c(N4CCOCC4)nc(-c4ccc(NC(=O)Nc5ccc(CO)cc5)cc4)nc32)CC1 | -11% (inactive) | –
COc1cccc(C(=O)NCc2ccc3c(c2)CCN3C(=O)c2ccncc2)c1 | -7.2% (inactive) | –
CC1=C(C)C(=O)OC(C(C)C2CCC3C4CC=C5CC(OC6OC(COC7OC(CO)C(O)C(O)C7O)C(O)C(O)C6O)CC(O)C5(C)C4CCC23C)C1 (stereo not given) | -4.36% [at 20.6 µM] (inactive) | –
CCOc1ccccc1CNC(=O)c1ccc(-n2c(C)cc3c2CCC(C)C3)cc1 (stereo not given) | -9.65% (inactive) | –
CCOc1ccccc1CNC(=O)Nc1cn(CC(C)C)c(=O)c2ccccc12 | – | 28.2 µM [activator] (active)
C=CC(C)(O)CO[C@@H]1O[C@H](CO)[C@@H](O)[C@H](O)[C@H]1O (stereo not given in full) | 22.8% (inactive) | –
Cn1c(=O)[nH]c(=O)c2c1nc(NCCc1ccccc1)n2Cc1ccc(F)cc1 | -6.91% (inactive) | –
CCC(=O)N[C@@H]1Cc2ccccc2[C@H](c2ccccc2)C1 | 1.26% (inactive) | –
CCOC(=O)c1[nH]c(C)c(CCC(=O)NCc2ccccc2C)c1C | -3.89% (inactive) | –
CC1C(=O)OCC2=CCN3CCC(OC(=O)C(C)(O)C1(C)O)C23 (stereo not given) | 7.92% [at 53.3 µM] (inactive) | –
CC[C@H](C)[C@H](NC(=O)[C@H]([C@@H](C)CC)N(C)C(C)=O)C(=O)N[C@H](C(=O)N[C@@H](CC(C)C)C(=O)[C@@]1(C)CO1)[C@@H](C)O | -8.46% (inactive) | –
COc1cc(C(C)=O)c(OC)c2c1OC(C)(C)C=C2 | 0.675% (inactive) | –
CCOC(=O)c1[nH]c(C)c(CCC(=O)N2CCN(c3ccccc3)CC2)c1C | -6.53% (inactive) | –
Nc1nc2c(ncn2[C@@H]2O[C@@H]3COP(=O)(O)O[C@H]3[C@H]2O)c(=O)[nH]1 | -2.31% (inactive) | –
O=C(CSc1nccn1C1CCCC1)Nc1cc(C(F)(F)F)ccc1Cl | -25.7% (inactive) | –
CC(=O)N1c2ccc(S(=O)(=O)N3CCCCCC3)cc2CC1C(=O)NCc1ccccc1C (stereo not given) | 1.03% (inactive) | –
C[C@@H]1C[C@@H](O)[C@@]23CO[C@]2(CO)C[C@@H](O)CC3[C@@]12CC(c1ccoc1)OC2=O (stereo not given in full) | -2.44% [at 53.3 µM] (inactive) | –
COc1ccc(NC(=O)c2ccco2)cc1NC(=O)COc1ccc(C)c(C)c1 | 1.59% (inactive) | –
C[C@H]1CC[C@@H]2N(C1)C[C@@H]1[C@H]([C@@H](O)[C@H](O)[C@]3(O)[C@H]1C[C@@]14OC5(O)[C@@H](C[C@@H](O)[C@@H]31)[C@]4(C)CC[C@@H]5O)[C@]2(C)O | 4.66% [at 53.3 µM] (inactive) | –
Cc1ccc2nc(COc3cccc(NC(=O)c4ccccc4Cl)c3)cc(=O)n2c1 | -7.7% (inactive) | –
[N-]=[N+]=N[C@]1(CO)O[C@@H](n2ccc(N)nc2=O)[C@@H](O)[C@@H]1O | -0.769% (inactive) | –
Cc1ccc(C)c(Cn2c(C(=O)O)c(CNCc3cccs3)c3ccccc32)c1 | -18.3% (inactive) | –
